Assay outcomes as filed in PubChem.
HEK293 tox = cytotoxicity in counter-screen for GLP-1R inverse agonists; HEK293 cAMP-luciferase reporter cells, luminescence, 24 h; Potency, µM (series often up to 38.3 µM), most hits filed as inhibitors; 0.13% of 410,000 active; AID 624418;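 note: loss of luciferase light is scored as toxicity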
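A 23 nL compound transfer followed 12 hours of cell culture at 37 deg C; exposure then lasted 24 hr. Luciferase assay detection reagent was dispensed and plates read for luminescence after a 12 min room-temperature wait.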
PTHR1 ag = activates the human parathyroid hormone receptor PTHR1; Q03431; HEK293 GP2 PTHR1 cells, GloSensor cAMP luminescence, 1 h; Potency, µM (doses to about 115 µM), usual class: activators; 0.075% of 410,000 active; note: nearly all actives have a fitted effect of over 55% in size
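HEK-293-derived GP2 cells expressing PTHR1 and a GloSensor cAMP reporter, 3,000/well, plated overnight, given luciferin plus IBMX (each 0.5 mM as added) for 1 h at 37 °C, then compound for 1 h at 37 °C. Luminescence was read after 15 min at room temperature.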
TSHR antag = antagonists of human thyroid stimulating hormone receptor | TSHR-expressing cells, TSH-stimulated cAMP HTRF, 2 h; stronger effect = lower value | activity change, negative = inhibition, % at 11.5 µM | AID 504810 | 0.2% of 330,000 active;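 active = activity change below a set negative limit, meaning inhibition stronger than a set level, cut at about -70% in these data; inconclusive = activity change between two set negative limits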
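Read-out is FRET at 665 nm (cryptate excitation 337 nm) from a cryptate-tagged anti-cAMP antibody, competed by cell cAMP against cAMP-d2. Compounds are tested on freshly harvested TSHR cells challenged with 4nM TSH (EC80) for 2 hours at 37 deg C.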
GLP-1R inv ag = inverse agonists of human GLP-1 receptor; P43220; HEK293 GLP-1R CRE-luciferase, luminescence, 24 h; GLP-1R form is constitutively active; Potency, µM (top dose mostly 38.3 µM), most hits filed as inhibitors; AID 624417; 1.6% of 410,000 active; note: nearly all actives have a fitted effect of over 55% in size
Target sequence (P43220 whole entry, looked up): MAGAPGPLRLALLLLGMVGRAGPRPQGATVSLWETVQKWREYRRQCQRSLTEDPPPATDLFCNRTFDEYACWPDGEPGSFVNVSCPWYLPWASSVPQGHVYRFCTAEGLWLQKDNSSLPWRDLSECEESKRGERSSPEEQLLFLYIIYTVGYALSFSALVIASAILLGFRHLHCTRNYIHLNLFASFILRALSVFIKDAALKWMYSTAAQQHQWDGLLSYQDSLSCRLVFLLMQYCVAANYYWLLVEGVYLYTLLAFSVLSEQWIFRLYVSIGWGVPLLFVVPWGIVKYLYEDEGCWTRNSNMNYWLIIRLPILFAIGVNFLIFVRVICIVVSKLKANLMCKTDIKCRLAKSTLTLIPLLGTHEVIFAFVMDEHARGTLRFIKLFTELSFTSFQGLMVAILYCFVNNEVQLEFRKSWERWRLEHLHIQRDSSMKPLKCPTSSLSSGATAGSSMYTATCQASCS
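Seeding at 200 cells/uL, 12 h culture, 24 hr compound treatment, then luciferase reagent and a luminescence read; cells are HEK293 stably expressing a constitutively active GLP-1R plus cAMP-responsive luciferase.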
GLP-1R agonist = activates the human GLP-1 receptor; P43220; Potency, µM (doses to about 45.6 µM), usual class: activators; HEK293 GLP-1R CRE-luciferase, luminescence, 4-6 h; cells express a hypersensitive GLP-1R form; 0.007% of 380,000 active
Hits are given with their value; n = inactive; u = inconclusive; x = no result given. Compounds with a hit are over-represented: about 1.8% of the library has one in this group of screens. Unless noted, calls come from the whole dose curve; as a rule, active = well fitted curve in the direction sought with a large enough effect; inconclusive = small, poorly fitted or top-dose-only effect, or another doubt; inactive = no such curve, though single readings can be large; an effect the other way counts as inactive or inconclusive.

SMILES | HEK293 tox | PTHR1 ag | TSHR antag | GLP-1R inv ag | GLP-1R agonist
CCn1nc(-c2cccs2)nc2c(=O)n(C)c(=O)nc1-2 | u | n | n | 2.8µM | n
Cc1csc(NC(=O)C(Cl)c2ccccc2)n1 (centres undefined) (tested in a mixture with another compound) | n | n | x | n | n
CC1(C)CC/C(=C\c2ccc(Cl)cc2)C1(O)Cn1cncn1 (centres undefined) | x | x | x | x | n
CCN(CC)c1ccc(NC2=C(Cl)C(=O)c3ccccc3C2=O)cc1 | u | n | -93 | n | n
Cc1c(N)nc([C@@H](CC(N)=O)NC[C@H](N)C(N)=O)nc1C(=O)N[C@H](C(=O)N[C@H](C)[C@H](O)[C@H](C)C(=O)N[C@@H](C(=O)NCCc1nc(-c2nc(C(=O)NCCC[S+](C)C)cs2)cs1)[C@H](C)O)[C@H](O[C@@H]1O[C@@H](CO)[C@@H](O)[C@H](O)[C@@H]1O[C@H]1O[C@H](CO)[C@H](O)[C@H](OC(N)=O)[C@@H]1O)c1cnc[nH]1 | x | x | x | x | n
COC(=O)C1=C(c2ccc(F)cc2OCc2ccccc2)C[C@@H]2CC[C@H]1N2C(=O)NCc1ccc(N(C)C)cc1 | n | n | n | 10µM | n
Nc1cccc(Nc2nc(OC(C(F)(F)F)C(F)(F)F)nc(OC(C(F)(F)F)C(F)(F)F)n2)c1 | u | n | n | 4.5µM | n
CCOP(=O)(CCP(=O)(OCC)OCC)OCC.C[CH2][Sn]([Cl])([Cl])[CH2]C | 13µM | n | x | u | n
COc1cc(OC)c(OC)cc1CN1CCN(C(=O)COc2ccc3ccccc3c2)CC1 | n | n | n | u | n
CCCCCc1cc(O)c2c(c1)OC(C)(C)C1CC=C(C)CC21 (centres undefined) | x | x | x | x | n
CC(=O)OC1(C)CC(C)C(=O)C(C(O)CC2CC(=O)NC(=O)C2)C1 (centres undefined) | n | n | x | n | n
COC(=O)C1=C(c2ccc(F)cc2OCc2ccccc2)C[C@@H]2CC[C@H]1N2C(=O)NCc1cccc(C(F)(F)F)c1 | n | n | n | 5.6µM | n
ClC(Cl)(Cl)c1nc2ccccc2n2nncc12 | u | n | n | u | n
CCCCCCC[n+]1ccc(-c2cc[n+](CCCCCCC)cc2)cc1 | n | n | n | n | n
COC(=O)C1=C(c2ccc(F)cc2OCc2ccccc2)C[C@@H]2CC[C@H]1N2C(=O)NCCOc1ccccc1 | n | n | n | u | n
COC(=O)C1=C(c2cccc(OCc3ccccc3)c2)C[C@@H]2CC[C@H]1N2C(=O)NCc1cccc(OC)c1 | n | n | n | u | n
C[C@@H]1O[C@@H](O[C@@H]2C=C3CC[C@@H]4C(CC[C@]5(C)[C@@H](c6ccc(=O)oc6)CC[C@]45O)[C@@]3(C)CC2)[C@H](O)[C@H](O)[C@H]1O (some centres undefined) | n | n | -78 | n | n
CC12CC(c3ccccc3O1)N(C(=O)c1ccco1)C(=S)N2c1ccc(F)cc1 (centres undefined) | u | u | n | 10µM | n
N#CC(C#N)=NNc1ccc(-n2ccc(C(F)(F)F)n2)cc1 | u | n | -76 | u | n
COC(=O)C1=C(c2ccccc2OCc2ccccc2)C[C@@H]2CC[C@H]1N2C(=O)NCc1ccc(N(C)C)cc1 | n | n | n | u | n
C[C@@H]1O[C@@H](O[C@@H]2C=C3CCC4C(CC[C@]5(C)[C@@H](c6ccc(=O)oc6)CC[C@]45O)[C@@]3(C)CC2)[C@H](O)[C@H](O)[C@H]1O (some centres undefined) | n | n | -74 | n | n
COc1cc(CC(C)N)c(OC)cc1C (centres undefined) | x | x | x | x | n
CCOC(=O)c1c(C)n(-c2ccc(OC)cc2)c2ccc(O)c(CN(C)C)c12 | u | n | n | 5.6µM | n
NS(=O)(=O)c1ccc(NC2=CC(=O)C(=O)c3ccccc32)cc1 | u | n | n | n | n
Cc1cccc(NC(=O)c2oc3ccccc3c2NC(=O)c2cc(=O)c3cc(Cl)ccc3o2)c1 | n | n | x | n | x
SMILES | HEK293 tox | PTHR1 ag | TSHR antag | GLP-1R inv ag | GLP-1R agonist
COC(=O)C1=C(c2ccc(F)cc2OCc2ccccc2)C[C@@H]2CC[C@H]1N2C(=O)NCCc1ccc(F)cc1 | n | n | n | 7.1µM | n
Cc1ccc(S(=O)(=O)N2CCC(C(=O)OCc3ccccc3)CC2)cc1C | n | n | n | 10µM | n
COc1cccc(C(=O)N/N=C(/c2ccccc2)c2ccccn2)c1 | u | n | n | 7.9µM | n
COc1cccc(CC(=O)N2CCN(Cc3cccc(Cl)c3)CC2)c1 | n | n | n | u | n
CCCCC[C@@H](/C=C/C1C(=O)C=C[C@H]1C/C=C\CCCC(=O)OC)OC(C)=O (some centres undefined) | u | n | x | u | n
Cc1ccc(NC(=O)CNC(=O)c2cccc(C)c2)nc1 | u | n | n | u | n
O=C1C=CC(=O)C2C1C1(Cl)C(Cl)=C(Cl)C2(Cl)C1(Cl)Cl (centres undefined) | u | n | x | 3.2µM | n
COc1cccc(CN2CCN(C(=O)COc3ccc4ccccc4c3)CC2)c1 | n | n | n | 11µM | n
CCn1cc(C(=O)NCCc2ccc(Cl)cc2)c(=O)c2cc(S(=O)(=O)N(C)C3CCCCC3)ccc21 | n | n | x | n | n
c1ccc(N2CCN(c3nc(NCc4ccco4)c4ccccc4n3)CC2)cc1 | u | n | n | 7.1µM | n
CC(C)(C)c1csc(NC(=O)Nc2ccccc2)n1 | n | n | n | 10µM | n
O=C(C1CCN(S(=O)(=O)c2ccc(Br)s2)CC1)N1CCN(c2cccc(C(F)(F)F)c2)CC1 | n | n | x | u | x
N#Cc1ccc(Cn2cc(C=O)c3ccccc32)cc1 | n | n | n | 7.1µM | n
O=C(NCc1ccc2c(c1)CCN2C(=O)c1ccccc1)Nc1cccc(C(F)(F)F)c1 | n | n | x | 4µM | x
CO/C=C(/C(=O)OC)c1ccccc1Oc1cc(Oc2ccccc2C#N)ncn1 | x | x | x | x | n
CCCCCCCCCCCCCCCC[n+]1ccccc1 | u | n | x | 3.5µM | n
C[C@@H]1C[C@@H]([C@H](O)CC2CC(=O)NC(=O)C2)C(=O)[C@@H](C)C1 | n | n | n | 0.79µM | n
O=C1C2C3CCC(C3)C2C(=O)N1c1ccc(OS(=O)(=O)c2ccccc2)cc1 (centres undefined) | n | n | n | 3.2µM | n
C[C@@H](NC(=O)c1nc[nH]c1C(=O)NCc1ccc(CNC(=O)OC(C)(C)C)cc1)c1ccccc1 | u | n | n | u | n
C=CCN1C(=O)/C(=C/c2ccc(O)c(OC)c2)S/C1=N/c1nccs1 | n | n | n | n | n
O=C(c1cc(F)ccc1F)C1CCCN(CCCc2ccccc2)C1 (centres undefined) | n | n | n | u | n
Oc1c(Br)cc(Br)cc1CN1CCN(Cc2ccccc2)CC1 | n | n | n | 10µM | n
CCOc1ccc(C(C)=O)cc1COC(=O)c1ccc2c(c1)NC(=O)CS2 | u | n | n | n | n
